Compounds with a hit are over-represented: about 3.9% of the library has one in this group of screens.
D1 agonist = Allosteric Agonists of the Human D1 Dopamine Receptor: qHTS; D(1A) dopamine receptor (Homo sapiens), P21728; HEK293 T-REx D1 cells, calcium flux, agonist mode; activation, % at 2 µM; hit rate 1% among 360,000; AID 504660, 2011; in the data active = activation above about 30%
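Agonism was scored from calcium flux recorded over 180 s (1 read/s) after pintool compound addition, following a 10-cycle baseline. Cells were inducible force-coupled HEK293 TREx D1, plated overnight at 30 C and loaded with no-wash calcium dye.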
USP2a block = qHTS Assay for Inhibitors of Ubiquitin-specific Protease USP2a Using CHOP2 as the Reporter; Ubiquitin carboxyl-terminal hydrolase 2 (Homo sapiens), O75604; USP2 core, Ub-CHOP2 coupled fluorogenic reporter, 485/531; Potency, µM (highest dose often 38.3 µM), most hits filed as inhibitors; hit rate 0.01% among 330,000; AID 463254, 2010
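Deubiquitinase activity read as fluorescence (485/531 nm) after Ub-CHOP2 cleavage activates the enterokinase reporter on its substrate; USP2 core 10nM, Ub-CHOP2 and substrate 25nM each, 30min compound preincubation then 60min RT; data normalized to NEM, curves fitted.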
Eya2 phos inh = qHTS Assay for Inhibitors of the Phosphatase Activity of Eya2. Protein phosphatase EYA2 (Homo sapiens), O00167. recombinant Eya2, OMFP fluorescence dephosphorylation (OMFP is methylfluorescein phosphate). Potency, µM (doses to about 76.9 µM), most hits filed as inhibitors. hit rate 0.006% among 330,000. AID 488837, 2010
Target sequence (O00167 whole entry, looked up): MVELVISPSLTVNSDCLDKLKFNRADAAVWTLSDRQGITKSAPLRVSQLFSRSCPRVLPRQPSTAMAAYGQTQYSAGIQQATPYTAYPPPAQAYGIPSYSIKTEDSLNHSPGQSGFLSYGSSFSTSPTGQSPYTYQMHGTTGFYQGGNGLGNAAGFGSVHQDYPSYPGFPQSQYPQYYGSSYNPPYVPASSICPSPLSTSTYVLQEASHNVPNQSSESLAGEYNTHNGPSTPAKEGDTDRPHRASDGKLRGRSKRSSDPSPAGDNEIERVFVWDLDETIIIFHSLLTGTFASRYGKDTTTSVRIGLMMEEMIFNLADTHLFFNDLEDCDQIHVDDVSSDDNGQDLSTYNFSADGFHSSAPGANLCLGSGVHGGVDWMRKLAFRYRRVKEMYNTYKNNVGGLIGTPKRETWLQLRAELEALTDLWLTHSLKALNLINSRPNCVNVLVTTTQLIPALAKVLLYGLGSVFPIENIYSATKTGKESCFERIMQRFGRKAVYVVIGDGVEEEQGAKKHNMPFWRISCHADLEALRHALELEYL
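Eya2 (0.2 uM) preincubated 10 min at ambient with compound, then OMFP substrate added at 50 uM; 10 min reaction in 50 mM HEPES pH 7.5, 50 mM NaCl, 5 uM MgCl2, 0.05% BSA, 1 mM DTT. Fluorescence read at Ex 485/Em 525 nm.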
D1 antag = Antagonist of Human D 1 Dopamine Receptor: qHTS. D(1A) dopamine receptor (Homo sapiens), P21728. HEK293 TREx D1 cells, calcium flux, dopamine EC80; stronger effect = lower value. activity change, negative = inhibition, % at 10 µM. hit rate 3.2% among 360,000. AID 504652, 2011; in the data active = activity change below about -30%
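Tetracycline-induced HEK293 T-REx cells with force-coupled D1 receptor were loaded with a no-wash calcium dye. Compound was added after a 10 s baseline and read kinetically for 180 s; EC80 dopamine was then added and calcium flux followed another 180 s.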
D1 potentiator = Potentiators of Human D1 Dopamine Receptor: qHTS; D(1A) dopamine receptor (Homo sapiens), P21728; HEK293 TREx D1 cells, calcium flux, dopamine EC20 potentiation; potentiation, % at 10 µM; hit rate 0.036% among 360,000; in the data active = potentiation above about 30%
GALK inhibitor = qHTS Assay for Inhibitors of Human Galactokinase (GALK) | Purified GALK, Kinase-Glo residual ATP luminescence | hit rate 0.007% among 270,000 | AID 1868, 2009 | Potency, µM (titrated, usually from 57.5 µM), most hits filed as inhibitors | P51570
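Luminescence from leftover ATP (Ultra-Glo luciferase/luciferin) served as read-out after a 1 h room-temperature reaction of 5 nM GALK with 35 uM ATP and 100 uM galactose.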
Of the large screens only hits and unclear results are named; the others gave an inactive call. Unless noted, calls come from the whole dose curve; as a rule, active = well fitted inhibition curve with a large enough effect; inconclusive = small, poorly fitted or top-dose-only effect, or effect the other way; inactive = flat fitted curve, though single readings scatter.

O=C(Nc1nc2c(F)cc(F)cc2s1)c1ccc2c(c1)OCCO2	none (no result: GALK inhibitor)
CN(C)CCNc1oc(COc2ccc(-c3ccccc3)cc2)nc1C#N	D1 agonist 40
Fc1ccc(N2CCN(C3=Nc4cccc5cccc3c45)CC2)cc1	D1 antag -44
CCOC(=O)c1ccc(NC(=O)CSc2nnnn2C2CCCCC2)cc1	none
O=C(CCCCN1CCCCC1)c1ccc2c(c1)Cc1ccccc1-2	D1 agonist 31, D1 antag -36
CCc1ccc(OCc2nc(-c3ccc(OC)c(OC)c3)no2)c(Br)c1	none (no result: USP2a block, Eya2 phos inh, GALK inhibitor)
CCOC(=O)c1ccccc1Nc1cc(C)nc2nc(-c3ccco3)nn12	D1 agonist 74, D1 antag -32 (no result: USP2a block, Eya2 phos inh, GALK inhibitor)
CCCCc1cc(=O)oc2c(C)c(OCC(=O)N3CCC(C(=O)O)(c4ccccc4)CC3)ccc12	none (no result: GALK inhibitor)
CCOC(=O)CSc1nc2c([nH]c3ccccc32)c(=O)n1-c1ccc(OC)cc1	none (no result: USP2a block, Eya2 phos inh, GALK inhibitor)
c1ccc(C2=NNC(c3ccco3)=Nc3ccccc32)cc1	D1 antag -32
COc1ccc(CCC(=O)NCCS(=O)(=O)N2CCN(c3ccccc3F)CC2)cc1	none (no result: GALK inhibitor)
CCOc1ccc(N(CC(=O)Nc2cccc(Cl)c2)S(=O)(=O)c2c(C)noc2C)cc1	D1 antag -36
O=C(Nc1ccc2snnc2c1)Nc1cccc2ccccc12	none
CCCCOC(=O)CSc1nc(N)c(C#N)c(-c2ccc(OC)cc2)c1C#N	none
Cc1cc(=O)oc2cc(OC(C)C(=O)NC3CCCC3)ccc12 (configuration not stated)	none
CCOC(=O)C1=C(CSc2nc(C)ccc2C#N)OC(N)=C(C#N)C1c1cccc(OC)c1OC (configuration not stated)	D1 antag -70
COc1ccc([N+](=O)[O-])cc1NC(=O)CCN1CCN(C)CC1	none
Cc1cc(C)c(NC(=O)Cn2c(=O)n(CCC(=O)N3CCc4ccccc4C3)c(=O)c3ccccc32)c(C)c1	none (no result: USP2a block, Eya2 phos inh, GALK inhibitor)
Cn1c(=O)c2c(ncn2CC(=O)Nc2cc(Cl)cc(Cl)c2)n(C)c1=O	none (no result: USP2a block, Eya2 phos inh, GALK inhibitor)
CCOC(=O)C1=C(C)NC2=C(C(=O)c3ccccc32)C1c1ccc([N+](=O)[O-])o1 (configuration not stated)	D1 antag -73
O=C(O)c1ccc(S(=O)(=O)N[C@@H](Cc2ccc(O)cc2)C(=O)O)cc1	none (no result: GALK inhibitor)
C/C=C/C(=O)Nc1cccc(C2=NOC3(C2)C[C@H](C(N)=O)N(C(=O)/C=C/C)C3)c1 (some centres not stated)	D1 antag -42
CC(C)(C)c1ccc(C2=NC(C)(C)N(CC(=O)Nc3ccc(F)c(F)c3)C2=O)cc1	none (no result: USP2a block, Eya2 phos inh, GALK inhibitor)
CCCCn1nc(C(=O)N(CCOC)c2c(N)n(CCCC)c(=O)[nH]c2=O)c2ccccc2c1=O	D1 antag -30 (no result: D1 potentiator, GALK inhibitor)
O=C(NCc1ccccc1Cl)c1cc2ccccc2o1	D1 agonist 34.1, D1 antag -32.6 (no result: USP2a block, Eya2 phos inh, GALK inhibitor)
Cc1ccc(NC(=O)Cn2cc3c(n2)CCC(C)C3)cc1C (configuration not stated)	none (no result: USP2a block, Eya2 phos inh, GALK inhibitor)
COc1cccc(NS(=O)(=O)c2ccc3c(c2)N(C(C)=O)CCO3)c1	none
Cc1ccc(C(=O)Nc2ccc3nc(SCC(=O)N4CCc5ccccc54)sc3c2)cc1	none (no result: USP2a block, Eya2 phos inh, GALK inhibitor)
Cc1cnc(C(=O)Nc2ccc(C(C)C)cc2)cn1	D1 antag -31.3
CCOc1ccccc1C(=O)N(Cc1ccco1)Cc1ccco1	none (no result: USP2a block, Eya2 phos inh, GALK inhibitor)
CC(NC(=O)c1ccccc1NC(=O)c1nsc2ccccc12)c1ccccc1 (configuration not stated)	none (no result: USP2a block, Eya2 phos inh, GALK inhibitor)

Bioassay records as filed in PubChem.
